Source: PubChem BioAssay
Most compounds without a hit are left out; they make up all but 8.3% or so of the library.
MCF10A rerep: inducers of DNA re-replication in MCF 10A breast cells; MCF 10A DNA re-replication, Hoechst nuclear intensity, 48 h; Potency, µM (series often up to 46.1 µM), most hits filed as activators; actives 2.9% (n = 350,000); note: nearly all actives have a fitted effect of over 50% in size
Chronic BCR inh: inhibitors of chronic active B-cell receptor signaling | actives 0.05% (n = 340,000) | Potency, µM (doses to about 46.1 µM), most hits filed as inhibitors | AID 493014 | ABC-DLBCL IkBa-CBG/CBR reporter, luminescence ratio, 4 h; active = well fitted inhibition curve with a large enough effect in the signal ratio, with a control signal flat, not every such curve was filed as active; inconclusive = small, poorly fitted or top-dose-only effect, or effect the other way, or a change in a side signal; the % refers to the signal ratio
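Cell line TMD8 (human ABC DLBCL), stably expressing tet-inducible CBG68-IkBa fusion and CBR; IMDM/0.5% FBS; cpd up to 46 uM; dox induction, 4 h, 37C/5% CO2; dual luminescence; green/red ratio; MG132 control.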
Giardia killer: kills Giardia lamblia; activity change, % at 7.66 µM, hits read low; Giardia lamblia trophozoite viability; actives 0.15% (n = 340,000); in the data active = activity change below about -80%; inconclusive = between about -30% and that limit;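 note: parasites exposed to compound for two days anaerobically before the ATP read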
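ATP-content bioluminescence gauges trophozoite survival. Cells (100/well) receive compound and incubate anaerobically for 48 hrs at 37 deg C; detection reagent follows for 15-30 min at room temperature.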
RORgamma inh: inhibitors of mouse ROR gamma transcriptional activity | Potency, µM (top dose mostly 53.6 µM), actives largely listed as inhibitors | Drosophila S2 Gal4-RORgamma UAS-luciferase reporter, 20 h | actives 5.4% (n = 310,000); note: nearly all actives have a fitted effect of over 60% in size
Target sequence (P51450 whole entry, looked up, the tested form may be a part): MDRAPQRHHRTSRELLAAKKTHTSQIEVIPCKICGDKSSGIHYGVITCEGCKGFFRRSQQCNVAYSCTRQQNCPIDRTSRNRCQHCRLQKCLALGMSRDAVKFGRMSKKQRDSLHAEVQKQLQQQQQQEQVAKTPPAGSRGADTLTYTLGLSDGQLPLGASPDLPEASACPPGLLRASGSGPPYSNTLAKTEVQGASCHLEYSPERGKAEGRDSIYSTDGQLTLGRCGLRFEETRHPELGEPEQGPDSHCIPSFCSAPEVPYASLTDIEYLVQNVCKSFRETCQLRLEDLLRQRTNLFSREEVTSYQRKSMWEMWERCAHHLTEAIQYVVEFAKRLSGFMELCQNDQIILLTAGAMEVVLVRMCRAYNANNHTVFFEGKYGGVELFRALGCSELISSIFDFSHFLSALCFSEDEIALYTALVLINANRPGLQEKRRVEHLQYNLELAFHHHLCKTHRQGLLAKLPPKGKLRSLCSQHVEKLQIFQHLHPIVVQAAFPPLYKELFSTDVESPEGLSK
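Using a luciferase readout, inhibitors were identified by reduced reporter activity in Drosophila cells coexpressing a copper-inducible Gal4–ROR gamma fusion and UAS-driven Photinus luciferase, incubated 20 hr after 700 uM copper sulfate.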
Gal4-VP16 FLuc: Gal4-VP16 reporter inhibition counter-screen | Drosophila S2 Gal4-VP16 UAS-luciferase, luminescence, 20 h | Potency, µM (highest dose often 53.6 µM), most hits filed as inhibitors | actives 3.5% (n = 310,000);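 note: Gal4-VP16 expression switched on by copper sulfate through the metallothionein promoter; nearly all actives have a fitted effect of over 50% in size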
SW480 rereplic: induces DNA re-replication in SW480 colon adenocarcinoma cells. SW480 DNA re-replication, Hoechst DNA content imaging, 48 h. Potency, µM (doses to about 46.1 µM), hits mostly activators. AID 624297. actives 1.8% (n = 340,000); note: nearly all actives have a fitted effect of over 55% in size
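Hoechst fluorescence of nuclei (405 nm excitation, 500-530 nm emission) measured by plate-scanning imager after 48 hr compound exposure at 37 C; re-replication scored as increased number of nuclei with elevated intensity.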
Hits are given with their value; 0 = inactive; ? = inconclusive; - = no result shown; [ ] = dose if it differs, or a comment. Unless noted, calls come from the whole dose curve; as a rule, active = well fitted curve in the direction sought with a large enough effect; inconclusive = small, poorly fitted or top-dose-only effect, or another doubt; inactive = no such curve, though single readings can be large; an effect the other way counts as inactive or inconclusive.

SMILES	MCF10A rerep	Chronic BCR inh	Giardia killer	RORgamma inh	Gal4-VP16 FLuc	SW480 rereplic
O=P(c1ccccc1)(c1ccccc1)C(c1ccco1)N1CCOCC1 (stereo not drawn)	0	0	0	2.24µM	0	0
CCn1c(C)nc2cc(C(=O)NNC(=S)Nc3ccccc3Cl)ccc21	0	?	0	11µM	20µM	0
FC(F)Oc1ccc(NC(=S)NN2CCOCC2)cc1	0	0	0	0	0	0
Cn1c(CN2CCCCC2)nc2cc(NC(=O)c3ccc(Cl)cc3)ccc21	23µM	?	0	0	0	?
Cc1ccc(C)c(N2CCN(C(=O)CN3C(=S)NC(C)(C)CC3C)CC2)c1 (stereo not drawn)	0	0	0	7.9µM	?	0
CCCc1[nH]n(-c2ccc([N+](=O)[O-])cc2)c(=O)c1C(C)=NCc1ccncc1	0	?	0	0	0	0
CCN(CC)c1ccc(N=Cc2ccccc2[N+](=O)[O-])cc1	?	0	0	0	0	2.6µM
CC[C@]12c3[nH]c4ccc(Cl)cc4c3CCN1C(=O)[C@@H](CC(=O)NCCCN(C)C)C[C@@H]2C(=O)N1CCN(C(=O)c2ccco2)CC1	0	0	0	-	-	0
C/C(CCN1CCCCc2nc(C)c(C)cc21)=N\OC[C@@H](O)[C@@H]1O[C@@H]2OC(C)(C)O[C@@H]2[C@H]1O	-	-	-	0[10 µM]	0[10 µM]	-
CCCCC/C=C\C/C=C\C/C=C\CCCCC(=O)NC(C)C(=O)O (stereo not drawn)	-	-	-	0	0	-
CC(C)CNc1ncnc2oc(-c3ccco3)c(-c3ccco3)c12	-	-	0	-	-	-
COc1ccc(CCNC(=S)NCc2ccc(Cl)c(Cl)c2)cc1OC	13µM	?	0	?	0	0
COc1cccc([C@@H]2Oc3ccc(Br)cc3C[C@H]2OC(=O)NS(=O)(=O)c2ccc(C)cc2)c1	-	-	-	0	0	-
O=c1c(Cl)c(N2CCCCC2)cnn1-c1nc2ccccc2[nH]1	?	?	?	0.89µM	1.3µM	0
CC(=O)c1cc(NC(=O)c2ccc(C)cc2)c(=O)oc1C	?	0	0	?	?	?
COc1cc(/C=N/N2CCCCC2)cc([N+](=O)[O-])c1O	0	0	0	0	0	0
Oc1ccc2ccccc2c1CNc1ccc2ccccc2c1	21µM	-	0	-	-	?
Cc1ccc(Cn2c(-n3nc(C)cc3C)nc3c2c(=O)[nH]c(=O)n3C)cc1	0	0	0	0	0	0
Cc1cccc(/C=N/NC(=O)c2cccc(Cl)c2)n1	?	0	0	7.08µM	11.2µM	?
COc1ccc(OC)c(NC(=S)N2CCN(c3ccccn3)CC2)c1	0	0	0	0	0	0
CCOC(=O)c1c2ccc(OCC(=O)NN)cc2n2ccccc12	16µM	?	0	0	0	0
CC(=O)c1ccc(S(=O)(=O)N(C)CC(=O)Nc2ccc(C)cc2)cc1	0	0	0	-	-	0
CCOc1ccc(C(=O)NC(=S)N(Cc2ccccc2)Cc2ccccc2)cc1	?	?	0	0.282µM	0.794µM	?
CC(c1n[nH]c(=S)n1Cc1ccccc1)N(C)C (stereo not drawn)	0	0	0	1.78µM	?	0
COc1cc(/C=C/C(=O)N2CCCN(C(=O)/C=C/c3cc(OC)c(OC)c(OC)c3)CC2)cc(OC)c1OC	0	0	0	0	0	?
SMILES	MCF10A rerep	Chronic BCR inh	Giardia killer	RORgamma inh	Gal4-VP16 FLuc	SW480 rereplic
Cc1sc2nc(CN(C(=O)NCc3ccccc3)C3CCCC3)[nH]c(=O)c2c1C	0	0	0	4.47µM	?	?
COCC(=O)N1CCC2(CC1)CN(Cc1nccs1)C2	-	-	-	0	0	-
COc1cc(C(Nc2ccccn2)c2c(NC(=O)c3ccco3)sc(C)c2C)cc(OC)c1OC (stereo not drawn)	0	0	0	?	0	0
Cc1cc(N2C(=O)C3C4C=CC(C4)C3C2=O)ccc1NC(=O)c1cccs1 (stereo not drawn)	0	0	0	0	0	0
Cc1ccc(NC(=S)NCCc2ccc(F)cc2)c(C)c1	0	0	0	4.5µM	5µM	0
O=C(O)C1C2C=CC(C2)C1C(=O)NCCC1=CCCCC1 (stereo not drawn)	?	0	0	0	0	0
Cc1cccc(-c2cc3nc(-c4ccccc4)cc(=O)n3[nH]2)c1	?	?	0	?	?	?
S=C(NCCc1ccccc1)N1CCN(C(c2ccccc2)c2ccccc2)CC1	0	0	0	10µM	?	0
Cn1c(=O)[nH]c(=O)c2c1nc(Br)n2C/C=N/NC(N)=S	-	?	-	?	0	-
COCCCn1c(=N)c(C(N)=S)cc2c(=O)n3cccc(C)c3nc21	?	-	0	-	-	16µM
Cc1ccc(-n2cc(CN3CCN(Cc4nccn4C)CC3)c(-c3cccc(C)c3)n2)cc1	0	?	0	10µM	0	0
Cc1ccc(S(=O)(=O)Nc2cccc3ccc(C)nc23)cc1	-	-	-	3.2µM	?	-
COc1ccc(NC(=O)c2ccc(Cl)cc2)c[n+]1[O-]	0	0	0	0	0	0
CCC(NC(=S)NC1CCCCC1)c1ccc(C)cc1 (stereo not drawn)	-	0	-	2.8µM	5µM	-
Cc1ccc2nc(-c3ccc(NC(=O)CSc4nccc(=O)[nH]4)cc3)sc2c1	?	0	0	?	?	0
O=C1C(=O)c2ccccc2C(O)=C1c1ccccc1F	0	0	0	0	1.3µM	0
COc1ccc(-n2ncc3c(N4CCCCC4)ncnc32)cc1	0	?	-82	5µM	2µM	0
COc1cc(C(=O)N2CCN(c3ncnc4sc(C)c(C)c34)CC2)cc(OC)c1OC	0	?	0	?	3.98µM	0
O=C(COC(=O)c1ccc(Cl)cc1[N+](=O)[O-])NNC(=O)c1cccs1	0	0	0	-	-	0
O=C1C=C(NCCN2CCOCC2)C(=O)c2cnccc21	?	?	-	10µM	?	10.3µM
CCOc1ccc(NC(=O)c2cc3cc4ccc(C)cc4nc3o2)cc1	-	0	-	0	0	-
CC(C)CN1CCC(=O)N(CCSc2ccccc2)CC1	0	0	0	0	?	0
CCN(CC)c1ccc(N=Cc2ccc([N+](=O)[O-])o2)cc1	23µM	0	0	?	22µM	2.3µM
Cc1ccc(SCC(=O)Nc2cc(S(=O)(=O)N3CCCCC3)ccc2C)cc1	0	?	0	-	-	0
NC(=O)C1CCN(c2oc(/C=C/c3ccc(F)cc3)nc2S(=O)(=O)c2ccccc2)CC1	0	0	0	0	0	?
